Measurements: ChEMBL document CHEMBL3988442, “University of Dundee, Small-Polar-MMV Screening Library” (2021)
The whole screen tested about 48,000 compounds, of which about 13,000 (27%) showed an effect of 50% or more. Some of the results follow.

The molecules below were run on Wolbachia pipientis (assay: Anti-Wolbachia Cell-Based Screen). Settings: 5 µM.
Format: functional
Set-up: scale not given: in the data most compounds retested in dose-response had high values

First: O=C(c1cccnc1O)N1CCCC2(C=Cc3ccccc3O2)CC1 (configuration not stated)
Second: CCC(CNC(=O)c1ccccn1)N1CCc2ccccc2C1 (configuration not stated)
The “Percent Effect” value of the first is lower: 2.5% for the first, 2.728% for the second.

Going from `COc1cccc(COCC(O)CN2CC(n3cccn3)C2)c1` (configuration not stated) to `CCOc1ccc2c(c1)C=C(C(=O)NC(C)Cn1cccn1)CO2` (configuration not stated), the “Percent Effect” value rises from -10.3% to 15.57%.

First: FC(F)Oc1ccc(CN2CCOC3(CCOCC3)C2)cc1Cl
Second: CCN1CC2(CCC1=O)CCN(C(=O)C(O)c1cccc(Cl)c1)CC2 (configuration not stated)
The “Percent Effect” value of the first is higher: 7.261% for the first, -4.5% for the second.

Going from `CN(C)C(=O)N1CCN(Cc2ccc3occc3c2)[C@H]2CS(=O)(=O)C[C@H]21` to `Cc1ccsc1C(=O)NC1CCS(=O)(=O)c2ccccc21` (configuration not stated), the “Percent Effect” value rises from -2.327% to 9%.

First: COc1ccccc1CCN(C)C(=O)NC(C)c1nncn1C (configuration not stated)
Second: CC(C)COCC(NC(=O)CSc1nnc[nH]1)c1ccco1 (configuration not stated)
The “Percent Effect” value of the first is lower: 3.532% for the first, 34.68% for the second.

Going from `CC(Nc1nc2c(cnn2C)c(=O)[nH]1)c1ccccn1` (configuration not stated) to `CC(CNC(=O)c1cccc(-n2cccn2)n1)Cn1ccnc1` (configuration not stated), the “Percent Effect” value falls from -0.01009% to -7.743%.

Compared with `O=C(NCCCNc1ccccc1)c1scnc1Cl`, `c1ccc(NCCn2cc(C3CCCNC3)nn2)cc1` (configuration not stated) is lower in “Percent Effect” value: 2.651% for the first, -6.163% for the second.

Compared with `O=C(CN1CCOC(c2ccccc2C(F)(F)F)C1)NC1CC1` (configuration not stated), `O=C1NCCCCC1NC(=O)N1CCCc2ccccc21` (configuration not stated) is lower in “Percent Effect” value: 8.433% for the first, 0.9845% for the second.

Going from `COCCCNc1nc(CNC(=O)C2CCC2)cc(-c2ccco2)n1` to `COCCCNc1nc(CNC(C)=O)cc(-c2ccco2)n1`, the “Percent Effect” value falls from 103.2% to 96.87%.

First: COCCN1CCn2cc(CNC(=O)C3CCC3)nc2C1
Second: COCCNc1ccccc1CNC(=O)C1CCCOC1 (configuration not stated)
The “Percent Effect” value of the first is higher: -2.168% for the first, -2.92% for the second.

First: Cc1cc(NCc2csc(-c3ccco3)n2)ccc1C(N)=O
Second: COCCN(C(=O)c1nc(-c2ccco2)sc1C)C1CC1
The “Percent Effect” value of the first is lower: -17.43% for the first, 4.119% for the second.

Compared with `CN1CCC(N2CCOC[C@H](OCC(=O)N(C)C)C2)CC1`, `CSCCC(=O)N1CCC(c2nccn2CCN(C)C)CC1` is higher in “Percent Effect” value: -7.154% for the first, -6.399% for the second.

Compared with `CN(Cc1nccs1)c1nc(-c2ccccn2)nc2c1CCNCC2`, `Cl.c1cc(NCc2ccncc2)nc(C2CCCNC2)c1` (configuration not stated) is higher in “Percent Effect” value: -16.23% for the first, 93.58% for the second.

Going from `C[C@@H]1CN(C2(C(=O)N3CCCCCC3)Cc3ccccc3C2)C[C@H](C)O1` to `C[C@@H]1CN(C(=O)C2(N3CCCCC3)Cc3ccccc3C2)C[C@H](C)O1`, the “Percent Effect” value falls from 10.21% to 1.52%.

Going from `O=C(NC1CCNC1)C1(N2CCCCC2)Cc2ccccc2C1` (configuration not stated) to `O=C(NC1CCNCC1)C1(N2CCCCC2)Cc2ccccc2C1`, the “Percent Effect” value rises from 108.7% to 123.6%.

Going from `C[C@@H]1CN(C2(C(=O)N3CCNCC3)Cc3ccccc3C2)C[C@H](C)O1` to `O=C1NCCCC[C@@H]1NC(=O)C1(N2CCCCC2)Cc2ccccc2C1`, the “Percent Effect” value rises from 0.2637% to 94.83%.

First: O=C1NCCCCC1NC(=O)N1CCc2ccccc21 (configuration not stated)
Second: CCN1CCN(C2(C(=O)NC3CCCC3)Cc3ccccc3C2)CC1
The “Percent Effect” value of the first is lower: -9.694% for the first, 34.09% for the second.

First: CCC(C)(C)n1nnnc1C(c1cccs1)N1CCc2ccccc21 (configuration not stated)
Second: CCC(C)(C)n1nnnc1C(c1cccs1)N1CCc2ccccc2C1 (configuration not stated)
The “Percent Effect” value of the first is higher: 114.5% for the first, 110.2% for the second.

First: Cc1nnc(NCC(c2cccs2)N2CCCC2)c(C#N)c1C (configuration not stated)
Second: CCn1cnnc1CNC(=O)NCC(c1cccs1)N1CCCC1 (configuration not stated)
The “Percent Effect” value of the first is higher: 15.53% for the first, -4.375% for the second.

First: CCC(C)(C)n1nnnc1C(c1cccs1)N1CCCCC1 (configuration not stated)
Second: Cc1nc(CN2CCCn3cnc(COC(C)C)c3C2)cs1.O=C(O)C(F)(F)F
The “Percent Effect” value of the first is higher: 117.5% for the first, 6.346% for the second.

Going from `CCC(CNC(=O)c1cncc(Br)c1)N1CCc2ccccc2C1` (configuration not stated) to `O=C(CCNc1ccc(Br)cn1)NCc1ccncc1`, the “Percent Effect” value falls from 4.86% to 2.511%.

First: CCCN(C(=O)CS(=O)(=O)c1ccccc1)c1cccc(C)c1
Second: Cc1cccc(-c2c[nH]c(C3CCCN3)n2)c1.Cl.Cl (configuration not stated)
The “Percent Effect” value of the first is higher: -28.2% for the first, -28.51% for the second.

Compared with `Cl.FC(F)CNc1cnc(C2CCCN2)cn1` (configuration not stated), `Cl.c1cc(CNc2cnc(C3CCCN3)cn2)ccn1` (configuration not stated) is lower in “Percent Effect” value: 111.3% for the first, 93.64% for the second.

First: Cl.c1cc(NCc2ccncc2)nc(C2CCCN2)c1 (configuration not stated)
Second: OC1CCN(Cc2ccc(CNc3ccc(Cl)cn3)cc2)CC1
The “Percent Effect” value of the first is higher: 109.1% for the first, -3.648% for the second.

Compared with `COCC(=O)Nc1ccc(-c2noc([C@@H]3CCCN3)n2)cn1`, `Cc1ccc(NCCCNC(=O)NCC2CCS(=O)(=O)C2)nc1` (configuration not stated) is lower in “Percent Effect” value: 10.12% for the first, 4.563% for the second.

First: CCOc1cncc(N(C)CC(=O)NC)n1
Second: COc1ccc(F)cc1C(=O)N1CCn2c(nnc2C(F)(F)F)C1
The “Percent Effect” value of the first is higher: 3.632% for the first, -12.82% for the second.
